Assay results from the supplement of paper PMC10338343.
± gives the standard deviation.

The sequences below were run on MILI (PIWIL2) piRISC loaded with L1MC piRNA (26 nt) (assay: pre-steady-state target cleavage rate (min^-1); guide: L1MC piRNA 5'p-UAACUAAAUACUAUGCAAGCUGUAGG; MIWI and MILI are mouse PIWI proteins and EfPiwi is from a freshwater sponge; tags in brackets are library labels; higher = faster piRNA-guided slicing of the target). Conditions: auxiliary factor: 500 nM mouse GTSF1.
Outline: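 In HEPES–potassium acetate buffer at 33 °C, […] transcribed, DNA-blocked target RNA library was mixed with 1 nM active affinity-purified piRISC carrying one synthetic guide, with or without 500 nM GTSF1 partner protein, for 0–8 or 0–960 min. Uncleaved targets were sequenced and normalised to depth and to weakly complementary targets; three trials were pooled and k3 was capped at 0.0001 min^-1. The pre-steady-state cleavage rate followed from a burst-and-steady-state fit.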
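Note: 1 nM active piRISC with 0.1 nM target library at 33 °C single turnover.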

Point of comparison: UCCUGGAUCACGAUGCAUAGUAUUUUCAAA, “pre-steady-state target cleavage rate” value 0.0499 ± 0.012. Against it:
- UCCUGCUACAGCUUGCAUAGUUAAUAGUUA — lower, 0.0263 ± 0.0097
- UCCUGGUACAGCUUGCUUAGUAUUUACUUA — higher, 0.191 ± 0.038
- UCCUGGAUGUGCUUCGUUAGUAUUUAGAAA — lower, < 0.0001
- UCCUGGAUGUGCUUGCAUACUAAUUAGUUA — lower, 0.00944 ± 0.0038
- UCCUGGAUCAGCUUGCAUAGUAAAUUCAAA — lower, 0.0136 ± 0.0055
- UCCUGGAUGAGCUUGCAUAGUUUAUAGUUA — lower, 0.0127 ± 0.0052
- UCCUGGAUGUGCUUGCAUAGUUAAUAGUUA — lower, 0.00482 ± 0.0042
- UCCUGGAACAGCAACCAUAGUAUUUAGAAA — lower, 0.018 ± 0.0072
- UCCUGCUAGUCCUUGCAUAGUAUUUACAAA — lower, 0.0056 ± 0.004
- UCCUGGAUGUCCUUGCAUAGUAUUUUCUUA — within error, 0.0376 ± 0.011
- UCCUCCUACAGCAUGCAUAGUAUUUUCAAA — higher, 0.138 ± 0.03
- UCCUCCUACUCGUUGCAUAGUAUUUUCAAA — within error, 0.0494 ± 0.013
- UCCUGGAUGUCGAAACAUAGUAUUUAGUUA — lower, 0.0131 ± 0.004
- UCCUCGUACAGCUUGCAUAGUAUUUACUUA — higher, 0.0971 ± 0.015
- UCCUCCUACAGCUUGCUAAGUAUUUAGAAA — higher, 0.0796 ± 0.016
- UCCUGGAUGUCGAUCAUAGUAUUUAGUUA — lower, 0.017 ± 0.006
- UCCUGGUACAGCUUGCAUAGUUUUUAGAUA — within error, 0.0378 ± 0.017
- UCCUGGAUGUCGAUGCAUAGUAUUUUGUUA — within error, 0.0682 ± 0.016
- UCCUGGAUGUCGUUGACAUAGUAUUUAGUUA — lower, 0.0142 ± 0.0054
- UCCUGGAUGUCCUUGCAUAGUAUUUUGUUA — the same, 0.0499 ± 0.0089
- UCCUGGAUCAGCUUCCAUAGUUUUUAGUUA — lower, 0.0089 ± 0.0041
- UCCUGGAACAGCUUGCAUAGGAUUUAGUUA — lower, 0.00777 ± 0.0035
- UCCUGGAUGUGCUUGACAUAGUAUUUAGUUA — within error, 0.0338 ± 0.009
- UCCUCCUACAGCUUGCAAUCUAUUUAGAAA — lower, 0.0218 ± 0.007
- UCCUGGUACAGCUUGCAUAGUAAUUAGAAA — within error, 0.0664 ± 0.018
- UCCUGGUACAGCAUGCAUAGAAUUUAGUUA — higher, 0.197 ± 0.07
- UCCUGGAUGUCGUUGCAUAGUAUUUAGGUUA — higher, 0.152 ± 0.033
- UCCUGGAUCAGCUUGCAUAGUAUAAAGUAA — higher, 0.11 ± 0.024
- UCCUGGAUGUGCUUGCAUAGUAUUUAGAUA — within error, 0.0576 ± 0.014
- UCCUGGAUGUCCUUGCAUAGUAUAUACUUA — lower, 0.00862 ± 0.0049
- UCCUGGAUCAGCAACCAUAGUAUUUAGUUA — higher, 0.116 ± 0.013
- UCCUGGAUCAGCUUGCAUAGUAUUAGUUA — higher, 0.141 ± 0.018

Same assay, conditions: auxiliary factor: none (no GTSF1)

Point of comparison: UCCUGGAUGUCGUUGCAAAGUUUUUAGUUA, “pre-steady-state target cleavage rate” value 0.00384 ± 0.0022. Against it:
- UCCUGGAUGUCGAACGUAUCUAUUUAGUCA — lower, < 0.0001
- UCCUGGAUGUCGAAGCAUAGAAUUUAGUAA — lower, < 0.0001
- UCCUGGAUGUCGAACCAUAGUAUUAGUUA — lower, < 0.0001
- UCCUGGAUGUCGAACGUAUGUAUUUAGUAA — lower, < 0.0001
- UCCUGGAUGUCGAAGCAGUAGUAUUUAGUUA — lower, < 0.0001
- UCCUGGAUGUCGAACGUAUGUAUUUAGUA — lower, < 0.0001
